DRD3 agonist: activates the human D3 dopamine receptor; AID 652048; P35462; 410,000 tested, 0.58% active; max activation, %; D3R DiscoveRx beta-arrestin cells, luminescence, 90 min; in the data active means max activation above about 30%; further: 0% is about no effect
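Agonist-mode cell screen: cells plated at 1500/well and incubated overnight at 37 °C, then exposed to library compounds for 90 min at 37 °C. Detection reagent was added for 30–60 min at room temperature, and luminescence was read.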
D1 antag: blocks dopamine activation of the human D1 receptor; HEK293 TREx D1 cells, calcium flux, dopamine EC80; active compounds read low; activity change, negative = inhibition, % at 10 µM; 360,000 tested, 3.2% active; in the data active means activity change below about -30%; further: on the % scale 0 is the no-effect control and ±100 the full control effect
Target sequence (P21728 whole entry, looked up): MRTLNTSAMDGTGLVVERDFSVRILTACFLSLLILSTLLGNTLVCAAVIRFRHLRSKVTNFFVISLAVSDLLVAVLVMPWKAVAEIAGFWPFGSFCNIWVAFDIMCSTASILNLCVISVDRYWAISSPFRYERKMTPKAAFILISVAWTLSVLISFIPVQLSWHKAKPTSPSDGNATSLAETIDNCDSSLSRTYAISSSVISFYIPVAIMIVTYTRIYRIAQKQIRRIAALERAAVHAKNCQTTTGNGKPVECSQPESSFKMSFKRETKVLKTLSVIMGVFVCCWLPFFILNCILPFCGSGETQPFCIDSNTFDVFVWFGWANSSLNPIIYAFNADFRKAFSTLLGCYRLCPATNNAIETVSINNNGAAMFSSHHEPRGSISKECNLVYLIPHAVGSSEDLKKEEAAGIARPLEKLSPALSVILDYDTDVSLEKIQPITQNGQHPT
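Allosteric or orthosteric antagonism assessed as attenuation of the calcium response to EC80 dopamine, added 180 s after compound, in induced HEK293 Trex D1 cells loaded with no-wash calcium dye.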
D3 antag: blocks the human D3 dopamine receptor | P35462 | D3R cells, DiscoveRx beta-arrestin luminescence, antagonist mode; active compounds read low | max response, negative = inhibition, % | 360,000 tested, 2.5% active; in the data active means max response below about -50%; further: on the % scale 0 is the no-effect control and ±100 the full control effect
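Cells plated overnight at 1500 cells/well, then exposed to library compounds with dopamine controls for 90 minutes at 37 degrees C. DiscoveRx reagent added for 30–60 minutes at room temperature; luminescence read, quantitative HTS format.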
D1 potentiator: enhances dopamine response at the human D1 receptor | potentiation, % at 10 µM | AID 504651 | P21728 | HEK293 TREx D1 cells, calcium flux, dopamine EC20 potentiation | 360,000 tested, 0.036% active; in the data active means potentiation above about 30%; further: 0% is about no effect
D1 ag: agonists of human D1 dopamine receptor | P21728 | HEK293 T-REx D1 cells, calcium flux, agonist mode | activation, % at 2 µM | 360,000 tested, 1% active | AID 504660; in the data active means activation above about 30%; further: 0% is about no effect
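Agonism was scored from calcium flux recorded over 180 s (1 read/s) after pintool compound addition, following a 10-cycle baseline. Cells were inducible force-coupled HEK293 TREx D1, plated overnight at 30 C and loaded with no-wash calcium dye.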
ERG Ets-DNA blk: blocks human ERG Ets domain binding to DNA; 370,000 tested, 0.028% active; Potency, µM (highest dose often 76.9 µM), without a hit: at the top dose FP activity, negative = inhibition, actives largely listed as inhibitors; P11308; fluorescence polarization, His-ERG Ets domain / labelled DNA; AID 624246; active means well fitted inhibition curve with a large enough effect in the polarisation, with a control signal flat; the % refers to the polarisation;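 further: polarization taken with two DNA probes labelled with fluorescein and Texas red; potency means the concentration at half of the fitted maximal effect; % of control where 0% means no effect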
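His-tagged ERG Ets domain (1 uM in the protein solution; 300mM KCl, 50mM Tris-HCl, 1mM EDTA, 1mM DTT, pH 7.5) received compound, then a probe mix of 5 nM fluorescein-DNA and 100nM Texas-615-DNA. Fluorescence polarization was read for both dyes.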
The depositor's hits bear a star; u = inconclusive; x = not tested or not shown. A selection: hits, their analogues and other compounds. The true share with any hit is near 6.1%.

SMILES	DRD3 agonist	D1 antag	D3 antag	D1 potentiator	D1 ag	ERG Ets-DNA blk
CCOC(=O)C1CCN(Cc2ccc(F)cc2F)CC1	-28	0	u	-1	0	-2%
O=C(COC(=O)c1cccc(S(=O)(=O)N2CCc3ccccc32)c1)Nc1ncc(Cl)cc1Cl	-48	2	-6	-5	3	1%
O=C1CC[C@@H](CN(Cc2ccccn2)Cc2nc(Cc3ccccc3)no2)N1	-3	9	-1	5	0	5%
Cc1nc2c(OCc3ccc(Cl)cc3Cl)cccn2c1N(C)Cc1cccs1	-17	x	-71*	x	x	x
COc1ccc(NC(=O)COC(=O)C2CC(=O)N(c3ccc(C)cc3)C2)cc1 (stereo not drawn)	6	-27	7	x	8	u
COc1ccc(N2CCN(c3ncccc3-c3nc(-c4ccccc4C)no3)CC2)cc1	8	-31*	x	-1	5	-1%
COc1ccc(S(=O)(=O)NC(C)C(=O)Nc2ccccc2F)cc1 (stereo not drawn)	4	-3	-22	1	4	-3%
Cc1nc(N2CCN(Cc3ccc4c(c3)OCO4)CC2)nc2c1C(=O)CC(c1ccco1)C2 (stereo not drawn)	-51	-5	-72*	0	3	-8%
Cc1ccc(CS/C(Nc2ccccc2C)=C(\C#N)C(=O)NCc2ccco2)c(C)c1	-5	-24	-17	-4	30*	5%
O=C(NCC1CCCO1)c1cccc2c1C(=O)c1ccc(N3CCC(Cc4ccccc4)CC3)cc1S2(=O)=O (stereo not drawn)	50*	x	134	x	x	6%
CC(=O)N1CCOc2ccc(S(=O)(=O)NC[C@H]3O[C@@H](n4cnc5c(N)ncnc54)[C@H](O)[C@@H]3O)cc21	11	x	20	x	x	-1%
N#Cc1nc(-c2ccc(OCc3ccccc3)cc2)oc1N1CCOCC1	31*	1	-5	-2	2	-2%
O=C(NCC(c1ccco1)N1CCCC1)c1cccc(NS(=O)(=O)c2ccc(Br)cc2)c1 (stereo not drawn)	-25	7	-14	-4	7	0%
Nc1nc(Cl)cc(N2CCC(c3cc(-c4ccc(Cl)cc4)n[nH]3)CC2)n1	15	-8	34	-4	10	-1%
CCCCNC(=O)c1ccc(N2CCC3(CC2)OCCO3)c([N+](=O)[O-])c1	-12	-50*	4	-6	2	2%
Cc1cc(C)nc(SCC(=O)Nc2ccc(S(=O)(=O)Nc3ncccn3)cc2)n1	34*	-20	4	-3	2	13%
O=C(O)c1ccc(/C=C2/SC(=S)N(Cc3ccccc3)C2=O)cc1	2	2	2	30*	2	27%
COc1cc(Nc2ccc(S(=O)(=O)N3CCN(C)CC3)cc2[N+](=O)[O-])cc(OC)c1	-13	3	-13	3	2	-4%
Cc1ccc(-c2c3c(=O)n(C)c(=O)n(C)c3c3n2-c2ccccc2NC3c2ccc(C)cc2O)cc1 (stereo not drawn)	47*	-13	x	-1	9	-2%
NC(=S)Nc1cccc2cc3ccccc3cc12	3	7	u	-7	19	-5%
COc1ccc(NC(=O)C(CC(=O)O)Cc2ccccc2)cc1 (stereo not drawn)	-10	-1	-16	-3	1	0%
Cc1ccc(-c2nc(N)sc2CC(=O)OCC(=O)NCCC(C)C)cc1	-3	-57*	-16	-5	1	15%
N#C/C(=C\c1ccc(Sc2ccc(Cl)cc2)o1)c1nc2ccccc2[nH]1	15	-18	25	-9	15	-3%
CS(=O)(=O)Nc1ccccc1C(=O)Nc1ccccc1C(=O)N1CCCC1	5	9	3	-3	1	-2%
CCN(CC)CC1C(=O)N(c2ccc(OC)cc2)C1c1ccccc1 (stereo not drawn)	-4	-39*	3	-5	8	6%
SMILES	DRD3 agonist	D1 antag	D3 antag	D1 potentiator	D1 ag	ERG Ets-DNA blk
Cc1cccc(NC(=O)NC2CCCc3ccccc32)c1 (stereo not drawn)	5	-44*	-7	0	2	-3%
CCCCN1CC2([N+](=O)[O-])C=CC(=O)C([N+](=O)[O-])(C1)C2CC(=O)c1ccccc1 (stereo not drawn)	2	17	14	-1	5	7%
COc1ccc(F)cc1C(=O)C1CCCN(Cc2cnc(N3CCCC3)s2)C1 (stereo not drawn)	-26	5	-59*	7	4	3%
O=C(NCc1ccc2c(c1)OCO2)c1cccc(S(=O)(=O)N2CCOCC2)c1	25	-9	14	1	0	-5%
CC(C)CN(C1CCS(=O)(=O)C1)S(=O)(=O)c1ccc(C(C)C)cc1 (stereo not drawn)	-3	12	3	-9	2	-13%
FC(F)(F)Oc1ccccc1C(c1nnnn1C1CCCC1)N1CCN(C/C=C/c2ccccc2)CC1 (stereo not drawn)	-15	x	-97*	x	x	x
Cc1c(O)c(=O)n(-c2ccccc2)n1C	-68	-25	-57*	7	1	19%
O=C(NCCc1ccc(Cl)cc1)c1cc(-c2ccccc2)n[nH]1	-1	-31*	x	2	1	5%
CC1CN(C2CCN(C(=O)c3ccccc3)CC2)CC(C)O1 (stereo not drawn)	3	-31*	u	-1	1	-17%
O=C(Nc1nc2ccccc2n1CCN1CCCCC1)c1ccc(Cl)cc1	x	3	x	-2	0	x
Cc1csc(NC(=O)NCC2CCCC(CNC(=O)Nc3nc(C)cs3)C2)n1 (stereo not drawn)	4	-16	-3	-3	2	-5%
CCOc1cc(/C=C/C(=O)c2ccc(OC)c(CN3CCOCC3)c2)cc(Br)c1O	1	-1	-20	-5	41*	107%
COc1cc(C=O)ccc1OCc1cn(CC(=O)c2ccc(O)cc2)nn1	0	x	34	x	x	3%
CN(C(=O)CN1C(=O)NC2(CCc3ccccc32)C1=O)C1CCS(=O)(=O)C1 (stereo not drawn)	-2	-31*	17	0	-2	-6%
Cc1ccc(COc2ccc3c(c2)OCO3)cc1	5	-11	3	-8	4	-12%
COc1ccc(OC)c(N(CC(=O)N2CCC(C)CC2)S(=O)(=O)c2ccccc2)c1	-18	3	-14	-2	2	1%
CCOC(=O)c1sc(NC(=O)CSc2nc(C)cc(C)c2C#N)c(C#N)c1C	0	32	3	1	2	4%
O=C(Nc1cccc(C(F)(F)F)c1)Nc1ccc2snnc2c1	5	-69*	x	-3	37*	4%
CCN(CC)CCNC(=O)c1c(C)n(-c2ccccc2)c2cc(Br)c(OC)cc12	-2	4	-65*	-2	18	-2%
Cc1cc(-c2nnc(SCC(=O)Nc3ccccc3C(F)(F)F)o2)c(C)n1-c1ccccc1	-3	-1	-28	-4	52*	-10%
Cc1ccc2nc(Cl)c(C3CC(c4cccs4)=NN3C(=O)CCCC(=O)O)cc2c1 (stereo not drawn)	32*	4	12	-2	3	-9%
CCc1ccc2c(c1)c(=O)c(S(=O)(=O)c1ccc(Cl)cc1)cn2CC	3	5	x	0	1	-1%
